Compound activity (PubChem BioAssay)
Pf Dd2 growth: qHTS Primary assay for Inhibitors of Plasmodium falciparum Dd2 growth in vitro. P. falciparum Dd2 growth, SYBR Green, 72 h. Potency, µM (highest dose often 28.9 µM), for inactives: at the top dose activity, negative = inhibition, actives largely listed as inhibitors. 120,000 compounds, 4.3% hits. AID 1347417, 2020; active = well fitted inhibition curve with a large enough effect;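 note: plate controls were DMSO vehicle for no effect and reference drug for full effect; nearly all actives have a fitted effect of over 65% in size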
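Readout: SYBR Green fluorescence, 485 nm excitation, 535 nm emission, after ~16 h lysis at 37C. Before that, Dd2-infected red cells (2.5% hematocrit) grew 72 h with compound, 29 uM top final concentration.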
An asterisk follows results filed as active; i = inactive; [ ] = another dose, or the depositor's remark. The full list was thinned out, with hits kept by preference. Potency is the fitted concentration of half-maximal effect.

SMILES	Pf Dd2 growth
COc1cccc([S+](=O)([O-])N2CCn3ncc(C(=O)Nc4ccc(Cl)cc4Cl)c3C2)c1	-14.8%
COc1ccc(-c2nnc3ccc(N4CCc5ccccc5CC4)nn23)nc1	i
Cc1ncoc1C(=O)N1CCOC(Cc2cccc(C(F)(F)F)c2)C1 (stereo not given)	-26.4%
CN1C[C@@H](NC(=O)c2ccccc2)C[C@H]1c1nc(-c2cnccn2)no1	-1.2%[44.1 µM]
Cc1ccc(CNC(=O)c2ccc3c(c2)N(Cc2cccc(Cl)c2)C(=O)CS3)cc1	i
COc1cccc(CN(C)S(=O)(=O)c2cccc(C(=O)NCCF)c2)c1	0.3%
CCCC(=O)NC(C)C(=O)N1CCN(c2ccccn2)CC1 (stereo not given)	6.7%
CCC[C@@H]1CN(c2nc(C(=O)OCC)co2)C[C@H]1NS(C)(=O)=O	16.4%
CC1(C(=O)N2CCCC2)CCCc2cnc(Nc3cccnc3)nc21 (stereo not given)	-23.2%[44.1 µM]
NCc1cccc(-c2ccc(O)cc2)c1	-19.9%[44.1 µM]
Cc1cc(N2CCC(N3CCCC(C(=O)NCCc4ccccc4)C3)CC2)ncn1 (stereo not given)	i
COCCNc1nc2c([S+](=O)([O-])c3ccc(Cl)cc3)nnn2c2ccccc12	13.3%
Cc1ccccc1S(=O)(=O)N1CCCC(CCC(=O)Nc2cccc(Cl)c2)C1 (stereo not given)	12.6µM*
COc1ccc(NC(=O)C2CCCN(c3cnccn3)C2)c(OC)c1 (stereo not given)	31.8%
Cc1ccc(C(=O)NCC2Cn3cccc3C(=O)N2CC(C)C)cn1 (stereo not given)	-12.7%
COc1cc(/C=C(\C#N)c2nc3ccc(C)cc3[nH]2)ccc1OCc1ccc(C)cc1	2.82µM*
O=C(Cc1ccsc1)N1CCC2(CC1)CN(c1ccncn1)CC2CO (stereo not given)	-15.4%
O=C(O)c1cccc(CC2CCN(C(=O)C3CCC(O)CC3)C2)c1 (stereo not given)	8.4%
CN1CCC(Oc2ncccc2C(=O)NCCc2ccccn2)CC1	-14.6%
c1cc2nc(C3CCNCC3)[nH]c2cn1	-0.6%[44.1 µM]
Cc1cccc(OCCCn2c(CCNC(=O)C3CCCCC3)nc3ccccc32)c1	14.1µM*
Cc1ccc(C)c(S(=O)(=O)c2nnn3c2nc(N2CCCCC2)c2ccccc23)c1	12.6µM*
O=C(Nc1ccc([C@@H](O)[C@H]2COCC(=O)N2Cc2ccc(C(F)(F)F)cc2)cc1)c1ccco1	-8.8%
COc1ccccc1N1CCN(C(=O)Nc2cn(CC(C)C)c(=O)c3ccccc23)CC1	44.8%[5.79 µM]
COC(=O)[C@H](NC(=O)[C@@H]1C[C@H](NC(=O)Nc2ccc(F)cc2F)CN1C(=O)c1cccn1C)C(C)C	13.7%
SMILES	Pf Dd2 growth
Cc1ccc(O)c(NC(=O)COCc2cc(-c3ccco3)on2)c1	17.9%
C[S+](=O)([O-])c1ccc(-c2nc(C(=O)NCCc3ccc(Cl)cc3)n3ccncc23)cc1	8.91µM*
O=C(c1ccc(-c2ncc3cnc(C4=CCOCC4)cn23)cc1)N1CCc2ccccc2C1	i
c1cc(-c2cc(-c3ccc4cn[nH]c4c3)cn3cncc23)ccn1	-1.5%[44.1 µM]
Nc1nc(C(=O)N[C@H]2CCOC[C@H]2C2CCOCC2)cs1	-0.1%
CCOc1ccccc1NC(=O)N1CCC(Cc2noc(C3CCOCC3)n2)C1 (stereo not given)	7.94µM*
COc1ccccc1-c1ccc(CN)cc1	-26.5%[44.1 µM]
COc1ccccc1OCCn1cc(C(=O)c2cccs2)c2ccccc21	i
Cc1cc(CN(C)C(=O)CC(c2cccc(O)c2)c2ccccc2Cl)n[nH]1 (stereo not given)	-11.8%
CC[C@@]1(O)CCN(C(=O)c2cccc(CCC(C)(C)O)c2)C[C@H]1O	-12.0%
Cc1nnc(NC(=O)NC2CCN(Cc3ccccc3)CC2)s1	-16.2%
C#CCN(C)C(=O)[C@@H]1CCCN1[C@H](CC(C)C)C(=O)NC	-24.9%[44.1 µM]
CCOc1ccccc1CNC(=O)c1ccc2c(c1)N(Cc1ccc(C)cc1)CCS2	-2.9%
O=C(CCC1N=C2c3ccccc3N=C(SCc3ccc(Cl)cc3)N2C1=O)NCc1cccs1 (stereo not given)	56.8%
Cc1nncn1C1CCN(S(=O)(=O)c2ccc(C(F)(F)F)cc2)CC1	-12.6%
COC(=O)N1CCn2cc(C(=O)NCc3ccc(Cl)nc3)nc2C1	11.3%
COc1ccccc1CNC[C@H]1O[C@@H]2C[C@@H](CC(=O)NC(C)C)O[C@@H]2[C@@H]1O	31.6%[44.1 µM]
Cc1ccc(S(=O)(=O)c2cn(Cc3ccccc3)c3cc(N4CCOCC4)c(F)cc3c2=O)cc1	7.94µM*
CC(C)NS(=O)(=O)c1ccc2c(c1)nc(-c1ccc(CO)o1)n2C(C)C	6.9%
Cc1ccccc1-n1c(/C=C/c2c(C)n(C)c3ccccc23)nc2ccccc2c1=O	2.82µM*
O=C(NCc1cccnc1)c1nc(-c2ccccc2)cc2[nH]ccc12	i
CC(C)NC(=O)N(C1CCOCC1)C1CN(S(=O)(=O)c2cn(C)cn2)C1	-8.2%
CCOc1ccccc1C(=O)N1CCC(c2n[nH]c(=O)n2-c2ccccc2)CC1	-19.9%
Cc1cc(C)c(NC(=O)Cn2nc3n(c2=O)CCCC3)c(C)c1	i
C#CCNC(=O)C[C@@H]1c2nc(NC(=O)c3c(F)cccc3F)sc2C[C@@H]2[C@](C)(CO)[C@H](O)CC[C@]21C	i
SMILES	Pf Dd2 growth
COc1cccc(CN2C(=O)C3(SCC(=O)N3c3ccc(F)cc3)c3ccccc32)c1 (stereo not given)	i
Clc1ccc(-c2noc3ncnc(N4CCCCC4)c23)cc1	18.1%
CCc1cccc(NC(=O)Cn2c(=O)n(CC3CCC(C(=O)NCCc4ccccc4)CC3)c(=O)c3ccccc32)c1 (stereo not given)	3.55µM*
CCOc1ccc(C(=O)N2CCC(Cc3nc(-c4ccc(F)cc4)no3)CC2)cc1OCC	5.01µM*
Cc1nc2c(N)cccn2n1	6.2%
COCCN1CCCN(C(=O)C2CCC2)c2ccccc21	i
COc1cccc(-c2cc3c(ccn3C)c(C(=O)NCc3c(C)cc(C)[nH]c3=O)n2)c1	10µM*
O=C(CCC1CCCN(S(=O)(=O)c2ccccc2F)C1)NCCCN1CCOCC1 (stereo not given)	-7.5%
CC(C)c1ccc(NC(=O)Cn2c(=O)n(CCc3ccccc3)c(=O)c3ccccc32)cc1	14.3%
CCO[C@H]1C[C@@H](O)C12CCN(C(=O)c1cc(C(F)(F)F)[nH]n1)CC2	4.0%
O=C(NCCSc1c(-c2ccc(Br)cc2)[nH]c2ccccc12)c1ccc(S(=O)(=O)N2CCOCC2)cc1	5.62µM*
Cc1nc(CN2CC3(CCN(C)C3)c3cc(C(=O)NCc4cccs4)ccc32)cs1 (stereo not given)	-3.3%[44.1 µM]
O=C(Nc1ccc(F)cc1)N[C@H]1[C@H](O)[C@@H](N2CCCCC2)[C@@H]2OC[C@H]1O2	-13.9%[44.1 µM]
COc1ccccc1OCCNC(=O)C1Cn2cccc2C(=O)N1Cc1cccnc1 (stereo not given)	5.62µM*
Cc1nn(-c2cccc(Br)c2)c(C)c1[C@@H]1C=C[C@@H](NC(=O)CC(C)(C)CC(=O)O)C1	8.91µM*
CCCN(CC1CCOC1)C(=O)Nc1cccc(Cl)c1 (stereo not given)	i[5.79 µM]
CCc1nc(C)c(C(=O)N2CCC3(CC2)CC(c2ccccc2)CN(CC)C3)o1 (stereo not given)	i
Cn1ncc(N2CCC(CNC(=O)c3ccccc3-n3cncn3)C2)cc1=O (stereo not given)	3.6%
Cc1ccc(-c2cccc(CN)c2)cc1Cl	11.2µM*
CCOc1ccccc1NC(=O)C1c2ccccc2C(=O)N(CCOC)C12CCCCC2 (stereo not given)	3.98µM*
Cc1cccc(C)c1NC(=O)Cn1cc(C(=O)c2ccco2)c2ccccc21	-17.3%
COc1ccc(NC2CCCN(C(=O)c3cn(CCCN)nn3)C2)cc1 (stereo not given)	-0.4%
